Results reported in PubChem BioAssay (NCI).
About 83,000 compounds went through this panel and 20% of them were active in at least one assay; those are over-represented in the sample as a whole.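 Each cell line was grown in a 96-well plate and treated with one concentration of compound for 48 hours. Values below 10 were considered active.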

Legend:
Assay in all cases: NCI-60 one-dose screen, 48 h (100 = growth as untreated, 0 = no growth, -100 = all killed)
Settings in all cases: 10 µM unless noted
[1] = test system: HCT-15 colon
[2] = test system: HT29 colon
[3] = test system: SNB-75 CNS
[4] = test system: SNB-19 CNS
[5] = test system: U251 CNS
[6] = test system: PC-3 prostate
[7] = test system: SK-MEL-5 melanoma
[8] = test system: UACC-62 melanoma
[9] = test system: LOX IMVI melanoma
[10] = test system: SK-MEL-28 melanoma
[11] = test system: SK-MEL-2 melanoma
[12] = test system: EKVX NSCLC
[13] = test system: UO-31 renal
[14] = test system: TK-10 renal
[15] = test system: ACHN renal
[16] = test system: CAKI-1 renal
[17] = test system: A498 renal
[18] = test system: CCRF-CEM leukemia
[19] = test system: MOLT-4 leukemia
[20] = test system: SN12C renal

Measured: growth

CC(C)n1c2ccc(Br)cc2c2c3c(c4c5ccccc5ccc4c21)C(=O)NC3=O
inactive: [1] 83.7% | [2] 70.3% | [3] 103% | [4] 102% | [5] 98% | [6] 89.8% | [7] 90.7% | [8] 101% | [9] 106% | [10] 96.5% | [11] 111% | [12] 86.1% | [13] 59.2% | [14] 91.8% | [15] 68.4% | [16] 82.5% | [17] 71.8% | [18] 90.1% | [19] 75.1%

Brc1ccc(Nc2nc(Nc3cnc4ccccc4c3)c3[nH]cnc3n2)cc1
inactive: [1] 83% | [2] 70.7% | [3] 77.5% | [4] 93.6% | [5] 89.4% | [6] 27.6% | [7] 72.6% | [8] 66.8% | [9] 63.7% | [10] 94.2% | [11] 78.2% | [12] 40.3% | [13] 70.3% | [14] 113% | [15] 77.5% | [16] 82.9% | [17] 79.6% | [18] 60.6% | [19] 78.3%

CCCCO[C@@H]1C=C2[C@H]3CC(C)(C)C(=O)C[C@]3(C(=O)O[C@@H]3O[C@H](CO[C@@H]4O[C@H](CO)[C@@H](OC5OC(C)C(O)C(O)C5O)[C@H](O)[C@H]4O)[C@@H](O)[C@H](O)[C@H]3O)CC[C@@]2(C)[C@]2(C)CC[C@H]3C(C)(C)C(=O)CC[C@]3(C)[C@@H]12 (stereo partly drawn)
inactive: [1] 54.5% | [2] 43.2% | [3] 31.3% | [4] 88% | [5] 56.4% | [6] 85.2% | [7] 63.9% | [8] 81.4% | [9] 76.9% | [10] 41.5% | [11] 64.3% | [12] 87.1% | [20] 81.2% | [13] 19.4% | [14] 61.6% | [15] 22.9% | [16] 50.8% | [18] 43.3% | [19] 51.5%

Cc1cn(C)cn1
inactive: [1] 99% | [2] 98.7% | [3] 98.7% | [4] 107% | [5] 98% | [6] 93.9% | [7] 112% | [8] 105% | [9] 94.6% | [10] 109% | [11] 103% | [12] 105% | [13] 82.5% | [14] 95.9% | [15] 108% | [16] 88.7% | [17] 114% | [18] 97.3% | [19] 105%

C1CCC(N2CN3c4nonc4N4CN(C5CCCCC5)CN5c6nonc6N(C2)C3C45)CC1 (stereo not drawn)
inactive: [1] 84.5% | [2] 105% | [3] 88.7% | [4] 102% | [5] 93.3% | [6] 87.9% | [7] 93.5% | [8] 88.7% | [9] 98.9% | [10] 101% | [11] 102% | [12] 82.4% | [20] 92.4% | [13] 71.9% | [14] 102% | [15] 103% | [16] 84.9% | [18] 51% | [19] 91.8%

C[C@H](c1nc2ccc(C#N)cc2[nH]1)[C@H]1CC[C@H]2[C@@H]3CCC4=CC(=O)CC[C@]4(C)[C@H]3CC[C@]12C
inactive: [1] 44.7% | [2] 32.9% | [3] 75.7% | [4] 71.6% | [5] 65.3% | [6] 28.5% | [7] 50.4% | [8] 56.6% | [9] 71.7% | [10] 89.4% | [11] 84.9% | [12] 58.4% | [20] 69.5% | [13] 51.8% | [14] 95.2% | [15] 80.4% | [16] 50.8% | [18] 46.5% | [19] 49.2%

O=C1/C(=C/c2c[nH]c(=O)[nH]c2=O)SC(=S)N1Cc1ccccc1
inactive: [1] 104% | [2] 101% | [3] 80.1% | [4] 95.2% | [5] 97.7% | [6] 98.9% | [7] 100% | [8] 91.5% | [9] 99.8% | [10] 103% | [11] 103% | [12] 74.6% | [20] 95.5% | [13] 75.8% | [14] 102% | [15] 102% | [16] 93.6% | [18] 104% | [19] 103%
